Data on 40 compounds can be found in PubChem BioAssay AID2778 (National Center for Advancing Translational Sciences (NCATS), 2010).

Records with an inconclusive call do not appear. Where a call stands in place of a potency, no number is given. Active and inactive are the calls of the source. Calls follow the shape of the dose curve; as a rule, active = well fitted inhibition curve with a large enough effect; inconclusive = small, poorly fitted or top-dose-only effect, or effect the other way; inactive = flat fitted curve, though single readings scatter.
Potency is read from the fitted curve at half-maximal effect.

For this experiment, the target named is Menin (Homo sapiens) (UniProt O00255). Nature of the experiment: Confirmation of Inhibitors Targeting the Menin-MLL Interaction in MLL Related Leukemias: Confirmation in an HTRF (commercial TR-FRET) Assay using His-tagged menin and biotin-labeled MLL peptide. Particulars: His-menin / biotin-MLL peptide binding; series mostly up to 126 µM. The text has this: qHTS Assay for Inhibitors Targeting the Menin-MLL Interaction in MLL Related Leukemias
Menin (Homo sapiens), sequence (O00255 whole entry, looked up): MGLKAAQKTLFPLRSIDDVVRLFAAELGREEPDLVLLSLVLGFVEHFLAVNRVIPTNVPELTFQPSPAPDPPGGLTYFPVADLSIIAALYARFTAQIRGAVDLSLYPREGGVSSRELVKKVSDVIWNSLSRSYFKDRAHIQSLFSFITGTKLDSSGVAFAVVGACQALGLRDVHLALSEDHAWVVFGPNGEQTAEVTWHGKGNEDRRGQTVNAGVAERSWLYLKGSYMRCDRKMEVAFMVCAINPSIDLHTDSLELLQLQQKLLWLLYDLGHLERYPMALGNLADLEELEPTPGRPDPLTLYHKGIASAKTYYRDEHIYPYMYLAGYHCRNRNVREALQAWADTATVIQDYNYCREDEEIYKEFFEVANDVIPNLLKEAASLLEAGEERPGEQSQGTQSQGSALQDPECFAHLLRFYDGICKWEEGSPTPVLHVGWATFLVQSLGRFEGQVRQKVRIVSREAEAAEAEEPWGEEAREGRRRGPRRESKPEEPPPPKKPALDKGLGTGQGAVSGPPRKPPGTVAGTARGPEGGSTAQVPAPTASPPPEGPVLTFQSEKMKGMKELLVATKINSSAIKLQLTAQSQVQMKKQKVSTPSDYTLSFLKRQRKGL
NIH Chemical Genomics Center [NCGC]
NIH Molecular Libraries Probe Centers Network [MLPCN]
Assay Submitter (PI): Jolanta Grembecka, Tomasz Cierpicki, University of Virginia
Translocations of the MLL (Mixed Lineage Leukemia) gene are frequently found in human leukemias affecting both children and adults. Fusion of MLL to one of more than 60 genes results in generation of oncogenic proteins upregulating Hox genes, which are vital to blood cell development. Patients harboring fusion of the MLL gene suffer from aggressive leukemias and respond poorly to available therapies. All of the oncogenic fusion proteins have a preserved N-terminal fragment of MLL that has been identified to interact with menin. It has been recently discovered that association with menin is critical to the leukemogenic activity of the MLL fusion oncoproteins. Selective targeting of the menin-MLL interaction could provide an attractive therapeutic approach to develop novel drugs for MLL-related leukemias. Small molecules blocking the menin-MLL interaction should reverse the oncogenic potential of MLL fusion proteins.
We have developed and optimized a fluorescence polarization-based assay for the identification of Menin-MLL inhibitors. The assay was run employing two different MLL-derived peptides. The present assay uses a 12 amino acid peptide labeled with fluorescein at its N-terminus. This peptide consists of the menin high affinity binding motif from MLL and is potently bound by menin. Another peptide with a mutated sequence, labeled with Texas Red, was used in parallel as a less stringent screen for inhibitors.
The present assay uses an alternate technology to confirm hits from the primary screen - homogeneous time resolved fluorescence (HTRF).
The Menin protein, the MLL-wild type (w.t.) derived peptide (N-terminal 12 amino acids), the MLL-derived peptide labeled with Texas Red and the MLL-w.t. peptide labeled with Fluorescein were kindly supplied by laboratory of Dr. Jolanta Grembecka, University of Virginia. All protein and peptide solutions were stored in single use aliquots at -80C. The Eu3+ Cyrptate-conjugated mouse monoclonal antibody anti-6 Histidine (Eu3+-AB) and the Streptavidin-XL665 conjugate (XL665) were purchased from Cisbio International (Bedford, MA). All antibody and XL665 conjugate solution stocks were stored in single use aliquots at -20C. The Buffer components for all assays were purchased from Sigma-Aldrich (St. Louis, MO) and Invitrogen (Carlsbad, CA).
1. HTRF reaction buffer: 50 mM Tris-HCl pH 7.5, 50 mM NaCl, 1mM DTT.
Before use, 0.05% BSA is added.
2. His6-Menin protein, MLL-w.t. labeled with biotin.
Stored in singe use aliquots at -80C.
3. MLL-w.t. unlabeled peptide as positive control: 10 uM final in HTRF buffer.
1. Prepare His6-Menin at 200 nM, MLL-w.t.-biotin at 80 nM in HTRF buffer.
2. Prepare His6-Menin at 200 nM, MLL-w.t.-biotin at 80 nM and 10 uM MLL-w.t. unlabeled mixture in HTRF buffer.
3. Dispense 10 ul per well of reagent in step 1 in columns 2, 4-24 in a black 384 well plate, dispense 10 ul per well of reagents from steps 2 in column 1. Incubate plate at ambient for 15 minutes.
4. Transfer 1 uL per well of compound to plate and incubate at ambient for 1 hr.
5. Dispense 10uL of the donor (6His-Cryptate, 3.5 nM final conc.) and acceptor (SA_XL, 10nM final conc.) complex in the HTRF buffer with 0.01% BSA. Incubate for 1h.
A general note: Time-resolved FRET reads energy transfer from a long-lived donor to a nearby acceptor.
In the case of `Cc1cnc(CNc2ccnc(-c3ccoc3)n2)cn1`, the Potency result is “inactive”.
Consider `C/C(=N\Nc1ccc(Cl)c(C(=O)O)c1)c1ccc[nH]1`, for which the Potency result is “inactive”.
Then `O=[N+]([O-])c1ccc(S(=O)(=O)c2ccccc2)nc1`, with “inactive”; and `C=CCN(CC=C)S(=O)(=O)c1ccc(NC(=S)NC(=O)/C=C/c2cccc3ccccc23)cc1`, with “inactive”.
To `CS(=O)(=O)c1ccc2nc(NC(=O)Nc3cccc(Cl)c3)sc2c1` belongs 112 µM (active); to `Nc1cccc2c1C(=O)N(C(=O)c1ccco1)C2=O`, “inactive”; to `CCOc1cc(CNCCc2ccc(S(N)(=O)=O)cc2)ccc1OCc1ccccc1`, 251 µM (active).
Regarding `CC(=O)c1c(O)cc(O)cc1CC(=O)O`, the Potency result is “inactive”.
Then `CCOc1ccc(C2Nc3ccc4ccccc4c3-c3c2c(=O)oc2ccccc32)cc1` (stereo not given), with “inactive”; and `Cn1ncc2c(N3CCCCC3)nc(NCCCO)nc21`, with “inactive”.
Consider `COc1ccccc1/C=N/n1c(N)c(S(=O)(=O)c2cccs2)c2nc3ccccc3nc21`, for which the Potency entry was “inactive”.
On to `CC(C)Cc1cc(C(=O)NCCCN2CCOCC2)no1`, for which the Potency result was “inactive”.
Consider `O=c1cc(O)c2ccccc2n1Cc1ccccc1F`, for which the Potency result was “inactive”.
Consider `O=C(Nc1cccn(Cc2c(Cl)cccc2Cl)c1=O)c1c(Cl)cccc1Cl`, for which the Potency result was “inactive”.
For `CCOC(=O)N1CCN(C(=O)c2oc3ccc(S(=O)(=O)N(CC)CC)cc3c2C)CC1`, the Potency result is “inactive”.
Consider `CCN1CCN(CC(=O)Nc2ccc(C(C)=O)cc2)CC1`, for which the Potency result was “inactive”.
For `CCc1ccccc1NC(=O)COc1cccc(-n2cnnn2)c1`, the Potency entry is “inactive”.
To `NC(=O)[C@@H]1CCCNc2c(I)cc([N+](=O)[O-])cc2C(=O)N[C@@H](CCCN=C(N)N)C(=O)N[C@@H](CCCN=C(N)N)C(=O)N1` belongs “inactive”; to `COC(=O)COc1ccc(C(C2C(=O)CC(C)(C)CC2=O)C2C(=O)CC(C)(C)CC2=O)cc1`, “inactive”.
For the compound `Cc1nc(C)c(-c2ccc(SCc3ccccc3F)nn2)s1`, the Potency result is “inactive”.
Then `COc1ccc(/C=C(\C#N)C(=O)NCc2ccccc2)cc1`, with “inactive”; and `O=C(CSc1nc(O)cc(=O)n1-c1ccccc1)c1ccc(Br)cc1`, with “inactive”.
Turning to `CCCCn1c(SCC(=O)NCc2ccc(OC)c(C(=O)O)c2)nc2cc(S(N)(=O)=O)ccc21`, the Potency entry is “inactive”.
Turning to `COc1ccccc1N(CC1CO1)S(=O)(=O)c1ccccc1` (stereo not given), the Potency entry is “inactive”.
`Cc1ccc[n+](-c2nc([O-])sc2/C=N/Nc2ccc([N+](=O)[O-])cc2)c1`: the Potency entry was “inactive”.
As for `Oc1ccc(Nc2ncnc3c2oc2ccccc23)cc1`, the Potency result was “inactive”.
As for `Cc1cc2ccccc2nc1SCC(=O)Nc1nc(-c2ccccc2)cs1`, the Potency entry is “inactive”.
On to `CN1C[C@@H]2C[C@H]1CN2c1cc2c(cc1F)c(=O)c(C(=O)O)cn2C1CC1`, for which the Potency result was “inactive”.
For `COc1ccc(-c2csc(NC(=S)NC(=O)/C=C/c3ccc(C(C)C)cc3)n2)cc1OC`, the Potency entry is “inactive”.
With `COc1ccc(C2=C(CN(C)C)C(c3ccccc3)c3ccccc3O2)cc1` (stereo not given), the Potency result was “inactive”.
For the compound `COC(=O)c1cc(CNC(=O)CCCSc2ccccc2)ccc1OC`, the Potency entry was “inactive”.
In the case of `CN(C)CCc1c[nH]c2ccc(CC3COC(=O)N3)cc12` (stereo not given), the Potency entry was “inactive”.
With `CC(CC(=O)Nc1nc2ccccc2[nH]1)n1ccnc1` (stereo not given), the Potency result was “inactive”.
For `O=C(Cn1nc(-c2ccccc2)ccc1=O)N1CCCCC1`, the Potency result is “inactive”.
Take `O=C(CCC1CCCCC1)NCCN1C2=NC[C@H](Cc3ccc(O)cc3)N2C[C@H]1Cc1ccc(O)cc1`: the Potency entry is “inactive”.
As to `O=C(C1CCCN(Cc2cccc(Cl)c2)C1)N1CCCCC1` (stereo not given), the Potency result was “inactive”.
As for `O=C(N/N=C/c1cn(-c2cccs2)nc1-c1ccccc1)c1ccccc1O`, the Potency entry was “inactive”.
With `Cc1c(CCOC(=O)CC23CC4CC(CC(C)(C4)C2)C3)sc[n+]1Cc1ccc([N+](=O)[O-])cc1`, the Potency entry was “inactive”.
In the case of `CCCN1CCN(CC(O)COC(c2ccc(OC)cc2)c2ccc(OC)cc2)CC1` (stereo not given), the Potency result was “inactive”.
In the case of `O=C(Nc1nnc(SCc2ccc(F)cc2)s1)c1ccc2c(c1)C(=O)N(c1ccccc1Cl)C2=O`, the Potency entry was “inactive”.
